The text below walks through data of PubChem BioAssay (Tox21).

Each structure is given as a SMILES string. A number with no mark means an inactive call. Records with an inconclusive call do not appear. Calls of active or inactive are those of the source. Unless noted, calls come from the whole dose curve; as a rule, active = well fitted curve in the direction sought with a large enough effect in the repeat runs; inconclusive = weak or mixed curves; inactive = no such curve, though single readings can be large; an effect the other way counts as inactive or inconclusive.

Test [1] in a line: qHTS assay to identify small molecule agonists of the hypoxia (HIF-1) signaling pathway - cell viability counter screen (AID 1224844; calls by dose curve; note: nearly all actives have a fitted effect of over 50% in size; note: potency is the fitted concentration of half-maximal effect). The gist of the method:
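Cytotoxicity was measured in parallel with the HRE-driven beta-lactamase readout: after 17 hrs of compound exposure at 37C, HRE-bla ME-180 cells received CellTiter-Glo and luminescence was recorded 30 min later.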
Background: Quantitative high-throughput screening tests each substance at several concentrations.

Test [2] can be described thus: qHTS assay to identify small molecule agonists of the hypoxia (HIF-1) signaling pathway (AID 1224846; active = well fitted activation curve with a large enough effect in the signal ratio in the repeat runs, not every such curve was filed as active; the % refers to the signal ratio). The gist of the method: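 Compounds from the Tox21 10K library, dissolved in DMSO, are tested for induction of a hypoxia response element–controlled beta-lactamase reporter in ME-180 cells. Exposure lasts 17 hrs at 37C after a 5 hr settling period, followed by CCF4-AM FRET substrate.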

Test [3] in a line: qHTS assay to identify small molecule agonists of H2AX - cell viability counter screen (AID 1224847; calls by dose curve;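 note: wild-type CHO-K1 cells; top concentration of the series differs between compounds; nearly all actives have a fitted effect of over 30% in size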). The gist of the method: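 After overnight plating of 1000 CHO-K1 cells per well, a 15-concentration compound series was applied for 3 hr at 37C. Luminescence from CellTiter-Glo, read following 30 min at room temperature, reflected cell viability.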
The nature of test [4]: qHTS RealTime-Glo MT Cell Viability Assay in HEK293 cells - 32 hour (AID 1224868). Note: top concentration of the series differs between compounds; nearly all actives have a fitted effect of over 50% in size. The method in brief:
(§1)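 Homogeneous bioluminescent viability format in HEK293 cells (600 cells/well). Following 5 h at 37 C/5% CO2, 23 nL compound was pintooled; the signal was measured repeatedly during 40 h incubation.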

Test [5] can be described thus: A CellTox Green Cytotoxicity Assay to monitor cytotoxicity in HEK293 cells - 0 hour (AID 1224869). Note: nearly all actives have a fitted effect of over 50% in size. The gist of the method:
(§2)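 Cells (HEK293, 600/well) and dye reagent are dispensed together. After 5 h at 37 C, 23 nL compound is pinned in. Plates stay at 37 C for 40 h with fluorescence read at 0h, 8h, 16h, 24h, 32h and 40h.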

Test [6] is described as follows: A CellTox Green Cytotoxicity Assay to monitor cytotoxicity in HEK293 cells - 40 hour (AID 1224871). Note: nearly all actives have a fitted effect of over 45% in size. The method in brief: as §2
A short description of test [7]: qHTS RealTime-Glo MT Cell Viability Assay in HEK293 cells - 16 hour (AID 1224872). Note: top concentration of the series differs between compounds; nearly all actives have a fitted effect of over 50% in size. The method in brief:
as §1

The nature of test [8]: qHTS RealTime-Glo MT Cell Viability Assay in HepG2 cells - 8 hour (AID 1224873). Note: nearly all actives have a fitted effect of over 55% in size. The gist of the method:
(§3)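 HepG2 cells mixed with RealTime-Glo MT reagents (NanoLuc plus cell-permeant prosubstrate) were seeded at 600 cells/well, incubated 5 h at 37 C/5% CO2, then pinned with compounds in DMSO; nonlytic luminescence tracked viability during 40 h treatment.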

Test [9] in a line: qHTS RealTime-Glo MT Cell Viability Assay in HEK293 cells - 40 hour (AID 1224874). Note: nearly all actives have a fitted effect of over 50% in size. The following applies: RealTime-Glo luminescence; max response: stronger effect = lower value. The method in brief: (§4)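 Real-time viability in HEK293: signal arises when living cells convert a prosubstrate for NanoLuc in the medium, so luminescence tracks viable cell number. Compound (23 nL, DMSO) added 5 h post-seeding; kinetic reads at 0–40 h, 37 C.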

Test [10] is described as follows: A CellTox Green Cytotoxicity Assay to monitor cytotoxicity in HEK293 cells - 24 hour (AID 1224875). Note: nearly all actives have a fitted effect of over 45% in size. The gist of the method:
as §2

The nature of test [11]: A CellTox Green Cytotoxicity Assay to monitor cytotoxicity in HepG2 cells - 16 hour (AID 1224876). Note: nearly all actives have a fitted effect of over 45% in size. The method in brief:
(§5)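 Cells and non-lytic dye reagent are dispensed together (600 HepG2 cells/well) and incubated 5 h before DMSO compound transfer. Kinetic fluorescence is then recorded in the same wells during 40 h at 37 C.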

A short description of test [12]: A CellTox Green Cytotoxicity Assay to monitor cytotoxicity in HepG2 cells - 24 hour (AID 1224878). Note: nearly all actives have a fitted effect of over 45% in size. The method in brief: as §5
A short description of test [13]: A CellTox Green Cytotoxicity Assay to monitor cytotoxicity in HepG2 cells - 40 hour (AID 1224879). Note: nearly all actives have a fitted effect of over 40% in size. The method in brief: as §5
The nature of test [14]: qHTS RealTime-Glo MT Cell Viability Assay in HEK293 cells - 0 hour (AID 1224880). The gist of the method:
as §4

Test [15] in a line: qHTS RealTime-Glo MT Cell Viability Assay in HepG2 cells - 24 hour (AID 1224867). Note: nearly all actives have a fitted effect of over 50% in size. The gist of the method: (§6)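 Cell number in HepG2 cultures estimated from NanoLuc luminescence generated by metabolic reduction of a prosubstrate by living cells. The homogeneous, nonlytic format allowed repeated reads at 0, 8, 16, 24, 32 and 40 h of compound exposure.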
Test [16] can be described thus: qHTS RealTime-Glo MT Cell Viability Assay in HepG2 cells - 40 hour (AID 1224870). Note: nearly all actives have a fitted effect of over 50% in size. The method in brief: as §3
Test [17] can be described thus: qHTS RealTime-Glo MT Cell Viability Assay in HepG2 cells - 32 hour (AID 1224877). Note: nearly all actives have a fitted effect of over 55% in size. The method in brief:
as §6

Test [18] is described as follows: qHTS assay to identify small molecule agonists of the estrogen related receptor (ERR) signaling pathway from Tox21 library (AID 1224849; calls by dose curve; note: nearly all actives have a fitted effect of over 15% in size). As to conditions: ERR reporter cell line, ONE-Glo luciferase, 18 h; at 92.4 µM (top of the series) unless noted. The method in brief: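 Cells carrying the ERR reporter were plated and allowed to settle for 6 h, exposed to library compounds for 18 h at 37 C, then lysed with ONE-Glo and luminescence measured.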

Test [19] can be described thus: qHTS assay to identify small molecule antagonists of the estrogen related receptor (ERR) signaling pathway from Tox21 library (AID 1224848). Note: nearly all actives have a fitted effect of over 50% in size. Note: potency is the fitted concentration of half-maximal effect. The gist of the method: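 Tox21 10K compounds in DMSO tested for ERR pathway antagonism in NTP's ERR cell line; 18 h, 37 C exposure; ONE-Glo luminescence.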
% is set by controls: 0 for no effect and ±100 for the full control effect.

Regarding `O=[N+]([O-])c1cc[n+]([O-])cc1`, the Potency entry in test [1], in [3], in test [4], in test [5], in [6] and in [7] was “inactive” in each case. In addition, the Potency entry in [8], in test [10], in [11], in test [12], in test [13] and in test [14] was “inactive” throughout. Besides, the call in test [2] was inactive. In addition, in [9], the max response is -21.4%.
In the case of `CC(C)(C)c1ccc(S)cc1`, the Potency entry in test [1], in test [3], in test [15], in [4], in [5] and in [16] was “inactive” in each case. Besides, the Potency entry in [6], in [7], in test [8], in test [10], in test [11] and in test [17] was “inactive” each time. Besides, the Potency result in [12], in test [13] and in test [14] was “inactive” throughout. The compound was classed as inactive in [2]. Further, in [9], the max response was -0.358%.
Consider `O=C(c1ccc(O)cc1)c1ccc(O)cc1`, for which the Potency entry in test [1], in [3], in [15], in test [4], in [5] and in [6] was “inactive” each time. The Potency entry in test [7], in test [8], in [10], in test [17], in [12] and in [13] was “inactive” each time. In addition, the compound was called inactive in [2]. Moreover, the activity change, positive = activation in test [18] was 37.5% (active). The max response in test [9] is -22.8%.
For `NC(=S)N/N=C/c1cccnc1`, the Potency entry in test [1], in test [3], in test [19], in test [15], in test [4] and in [5] was “inactive” in each case. Besides, the Potency result in test [16], in test [6], in [7], in test [8], in test [10] and in test [11] was “inactive” throughout. Besides, the Potency result in test [17], in test [12], in test [13] and in [14] was “inactive” in each case. Besides, the activity change, positive = activation in test [18] is 0.0845% [at 42.5 µM]. Also, the max response in test [9] was 6.57%.
Regarding `O=C(O)Cc1cc(I)c(Oc2ccc(O)c(I)c2)c(I)c1`, the Potency in test [1] is 38.9 µM (active); in test [19], 27.3 µM (active). The Potency result in [3], in [15], in test [4], in test [5], in test [16] and in [6] was “inactive” throughout. Also, the Potency result in test [7], in [8], in [10], in test [11], in test [17] and in [12] was “inactive” throughout. Also, in test [13], the Potency result is “inactive”. Moreover, the activity change, positive = activation in test [18] is -36.3%. For the same compound, the max response in test [9] was 4.51%.
Take `CC/C(=C\C(=N/O)C(N)=O)C(C)[N+](=O)[O-]` (stereo not drawn): the Potency entry in test [1], in [3], in [15], in test [4], in [5] and in test [16] was “inactive” in each case. Further, the Potency result in test [7], in test [8], in [11], in test [17], in test [12] and in test [13] was “inactive” each time. The result in test [2] was inactive. Besides, the activity change, positive = activation in test [18] was 4.01%. The max response in test [9] is 22.3%.
Consider `Cc1ccc(C)o1`, for which the Potency entry in [1], in [3], in test [15], in test [4], in [5] and in test [6] was “inactive” each time. Also, the Potency entry in test [7], in [8], in test [11], in [17], in test [12] and in [13] was “inactive” in each case. Moreover, the Potency entry in [14] was “inactive”. In test [2], the outcome was inactive. In test [18], the activity change, positive = activation was 0.55%. For the same compound, the max response in test [9] is -14.9%.
As to `CCCC(=O)OCC`, the Potency entry in test [1], in test [3], in [15], in test [5], in test [16] and in [6] was “inactive” in each case. Besides, the Potency entry in [7], in test [8], in test [10], in test [11], in test [17] and in test [12] was “inactive” throughout. Besides, the Potency entry in test [13] and in [14] was “inactive” throughout. In addition, the call in [2] was inactive. For the same compound, the max response in [9] was 20%.
